Experiment [1] is described as follows: qHTS assay for identifying genotoxic compounds that show differential cytotoxicity against isogenic chicken DT40 cell lines with known DNA damage response pathways - wild type cell line (AID 743012). Also: nearly all actives have a fitted effect of over 60% in size. Also: potency is read from the fitted curve at half-maximal effect. In a few lines: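 Luminescent ATP viability signal (CellTiter-Glo, 30 min RT) recorded after wild type DT40 cells were incubated with compounds for 40 h at 37 C/5% CO2.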
(In general: In qHTS, concentration-response curves come from the screen itself.)

Experiment [2] can be described thus: qHTS assay for identifying genotoxic compounds that show differential cytotoxicity against isogenic chicken DT40 cell lines with known DNA damage response pathways - Rev3 mutant cell line (AID 743014). Also: nearly all actives have a fitted effect of over 55% in size. Also: potency is read from the fitted curve at half-maximal effect.
The nature of experiment [3]: qHTS assay for identifying genotoxic compounds that show differential cytotoxicity against isogenic chicken DT40 cell lines with known DNA damage response pathways - Rad54/Ku70 mutant cell line (AID 743015). Also: nearly all actives have a fitted effect of over 60% in size. Also: potency is read from the fitted curve at half-maximal effect.
A short description of experiment [4]: qHTS assay to identify small molecule antagonists of the androgen receptor (AR) signaling pathway - cell viability counter screen (AID 743033; also: % is scaled to controls: 0 for no effect and ±100 for the full control effect; nearly all actives have a fitted effect of over 45% in size).
Experiment [5] in a line: qHTS assay to identify small molecule antagonists of the androgen receptor (AR) signaling pathway using the MDA cell line - cell viability counter screen (AID 743041; also: % is scaled to controls: 0 for no effect and ±100 for the full control effect; nearly all actives have a fitted effect of over 45% in size). In a few lines: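 Using the breast carcinoma line MDA-kb2 AR-luc, test chemicals were co-incubated with R1881 for 16 h; CellTiter-Fluor reagent, added at 15.5 h, provided a fluorescence measure of live cells.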

Experiment [6] in a line: qHTS assay to identify small molecule antagonists of the thyroid receptor (TR) signaling pathway - cell viability counter screen (AID 743064). Also: nearly all actives have a fitted effect of over 50% in size. Also: potency is read from the fitted curve at half-maximal effect. In a few lines:
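GH3.TRE-Luc cells, 4 h pre-plating; cpd + T3 1 nM final; 37 °C 23.5 h; CellTiter-Fluor 30 min; fluorescence read.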

For experiment [7], the system named is thyroid hormone receptor (rat, GH3 cells). The experiment in a line: qHTS assay to identify small molecule agonists of the thyroid receptor (TR) signaling pathway (AID 743066; calls by dose curve; also: % is scaled to controls: 0 for no effect and ±100 for the full control effect).
For experiment [8], the target named is Estrogen receptor (Homo sapiens) (UniProt P03372). Kind of experiment: qHTS assay to identify small molecule antagonists of the estrogen receptor alpha (ER-alpha) signaling pathway (AID 743069; active = well fitted curve in the direction sought with a large enough effect in the signal ratio in the repeat runs, not every such curve was filed as active; inconclusive = weak or mixed curves, or effect the other way; inactive = no such curve, though single readings can be large or run the other way; the % refers to the signal ratio; also: potency is read from the fitted curve at half-maximal effect). In a few lines:
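Fluorescence intensity from a beta-lactamase FRET substrate served as the read-out. Cells: HEK293 with stably integrated ER-alpha-UAS-bla reporter. Agonist 17beta-estradiol was co-added with compounds; incubation 18 hr at 37C, substrate 2 hr at room temperature.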

Experiment [9] in a line: qHTS assay to identify small molecule antagonists of the estrogen receptor alpha (ER-alpha) signaling pathway - cell viability counter screen (AID 743074; calls by dose curve; also: % is scaled to controls: 0 for no effect and ±100 for the full control effect; nearly all actives have a fitted effect of over 45% in size).
The target of experiment [10] is Estrogen receptor (Homo sapiens) (UniProt P03372). The experiment in a line: qHTS assay to identify small molecule agonists of the estrogen receptor alpha (ER-alpha) signaling pathway (AID 743075; calls by dose curve; also: potency is read from the fitted curve at half-maximal effect; as to activation: % is scaled to controls: 0 for no effect and ±100 for the full control effect).
Chain of Estrogen receptor (Homo sapiens) (P03372 whole entry, looked up): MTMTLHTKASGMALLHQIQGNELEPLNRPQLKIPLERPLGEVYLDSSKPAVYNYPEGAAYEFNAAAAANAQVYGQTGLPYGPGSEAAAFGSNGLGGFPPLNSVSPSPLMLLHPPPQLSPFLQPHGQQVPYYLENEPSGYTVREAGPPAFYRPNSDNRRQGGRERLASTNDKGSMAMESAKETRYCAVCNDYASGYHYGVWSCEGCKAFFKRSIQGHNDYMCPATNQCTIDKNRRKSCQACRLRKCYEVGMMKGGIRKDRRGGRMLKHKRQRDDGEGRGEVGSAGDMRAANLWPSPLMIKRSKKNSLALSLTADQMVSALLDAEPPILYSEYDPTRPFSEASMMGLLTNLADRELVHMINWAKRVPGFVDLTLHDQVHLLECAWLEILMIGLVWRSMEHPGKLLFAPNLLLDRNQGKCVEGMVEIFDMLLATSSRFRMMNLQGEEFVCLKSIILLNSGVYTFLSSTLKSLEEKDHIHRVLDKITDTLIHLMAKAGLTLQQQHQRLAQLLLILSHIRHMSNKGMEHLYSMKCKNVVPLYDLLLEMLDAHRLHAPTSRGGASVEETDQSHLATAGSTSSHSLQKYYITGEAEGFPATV
The nature of experiment [11]: qHTS assay to identify small molecule antagonists of the estrogen receptor alpha (ER-alpha) signaling pathway using the BG1 cell line - cell viability counter screen (AID 743081).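 Also: compound given together with 17beta-estradiol as the ER stimulus; % is scaled to controls: 0 for no effect and ±100 for the full control effect; nearly all actives have a fitted effect of over 45% in size.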
Experiment [12] in a line: qHTS assay to identify small molecule antagonists of the glucocorticoid receptor (GR) signaling pathway - cell viability counter screen (AID 720693). Also: % is scaled to controls: 0 for no effect and ±100 for the full control effect; nearly all actives have a fitted effect of over 55% in size.
In experiment [13] the target is Aromatase (Homo sapiens) (UniProt P11511). The experiment in a line: qHTS assay to identify aromatase inhibitors (AID 743083). Also: nearly all actives have a fitted effect of over 55% in size. Also: potency is read from the fitted curve at half-maximal effect.
Chain of Aromatase (Homo sapiens) (P11511 whole entry, looked up): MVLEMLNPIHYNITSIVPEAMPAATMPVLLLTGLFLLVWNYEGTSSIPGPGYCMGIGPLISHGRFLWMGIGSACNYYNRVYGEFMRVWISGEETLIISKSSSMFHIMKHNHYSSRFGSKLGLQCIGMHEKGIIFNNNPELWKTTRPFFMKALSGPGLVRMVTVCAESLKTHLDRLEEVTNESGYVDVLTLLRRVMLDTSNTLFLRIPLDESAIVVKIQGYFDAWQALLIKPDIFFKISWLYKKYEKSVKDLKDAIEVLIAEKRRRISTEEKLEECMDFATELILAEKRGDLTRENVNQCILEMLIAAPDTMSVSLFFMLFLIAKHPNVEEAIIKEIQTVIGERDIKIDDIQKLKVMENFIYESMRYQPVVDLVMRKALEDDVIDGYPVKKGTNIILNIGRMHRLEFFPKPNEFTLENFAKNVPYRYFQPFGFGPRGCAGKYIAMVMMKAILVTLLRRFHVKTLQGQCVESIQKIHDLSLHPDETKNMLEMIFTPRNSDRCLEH
The nature of experiment [14]: qHTS assay to identify small molecule antagonists of the thyroid receptor (TR) signaling pathway (AID 743065). Also: nearly all actives have a fitted effect of over 55% in size. Also: potency is read from the fitted curve at half-maximal effect. The essentials:
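Antagonism measured as loss of luciferase signal in GH3 cells stably carrying a TRE-luciferase reporter, co-treated with compound and T3 (1 nM final) for 23.5 h at 37 C. Viability was read in the same well by CellTiter-Fluor.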

Experiment [15] is described as follows: qHTS assay to identify small molecule antagonists of the estrogen receptor alpha (ER-alpha) signaling pathway using the BG1 cell line (AID 743080; calls by dose curve; also: potency is read from the fitted curve at half-maximal effect; nearly all actives have a fitted effect of over 25% in size). The essentials: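 Antagonist mode: compounds in DMSO were pinned onto BG1-Luc-4E2 cells alongside 17beta-estradiol agonist, incubated 21.5 h, and ERE-driven luciferase measured with ONE-Glo. Cytotoxicity was multiplexed using CellTiter-Fluor fluorescence.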

Experiment [16] addresses Estrogen receptor (Homo sapiens) (UniProt P03372). Kind of experiment: qHTS assay to identify small molecule agonists of the estrogen receptor alpha (ER-alpha) signaling pathway using the BG1 cell line (AID 743079). Also: % is scaled to controls: 0 for no effect and ±100 for the full control effect; nearly all actives have a fitted effect of over 20% in size. The conditions noted are these: BG1Luc4E2 cells, ERE-luciferase agonist, 22 h; activation: at 70.3 µM (top of the series).
The target in experiment [17] is Androgen receptor (Homo sapiens) (UniProt P10275). The experiment in a line: qHTS assay to identify small molecule antagonists of the androgen receptor (AR) signaling pathway (AID 743035; active = well fitted inhibition curve with a large enough effect in the signal ratio in the repeat runs, not every such curve was filed as active; inconclusive = weak or mixed curves, or effect the other way; inactive = no such curve, though single readings can be large or run the other way; the % refers to the signal ratio; also: % is scaled to controls: 0 for no effect and ±100 for the full control effect). The essentials: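 Quantitative HTS of the Tox21 10K library used HEK293 AR-UAS-bla cells stimulated with R1881 alongside compound for 16 h at 37C, followed by beta-lactamase FRET detection (LiveBLAzer B/G, 2 h, RT).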
Chain of Androgen receptor (Homo sapiens) (P10275 whole entry, looked up): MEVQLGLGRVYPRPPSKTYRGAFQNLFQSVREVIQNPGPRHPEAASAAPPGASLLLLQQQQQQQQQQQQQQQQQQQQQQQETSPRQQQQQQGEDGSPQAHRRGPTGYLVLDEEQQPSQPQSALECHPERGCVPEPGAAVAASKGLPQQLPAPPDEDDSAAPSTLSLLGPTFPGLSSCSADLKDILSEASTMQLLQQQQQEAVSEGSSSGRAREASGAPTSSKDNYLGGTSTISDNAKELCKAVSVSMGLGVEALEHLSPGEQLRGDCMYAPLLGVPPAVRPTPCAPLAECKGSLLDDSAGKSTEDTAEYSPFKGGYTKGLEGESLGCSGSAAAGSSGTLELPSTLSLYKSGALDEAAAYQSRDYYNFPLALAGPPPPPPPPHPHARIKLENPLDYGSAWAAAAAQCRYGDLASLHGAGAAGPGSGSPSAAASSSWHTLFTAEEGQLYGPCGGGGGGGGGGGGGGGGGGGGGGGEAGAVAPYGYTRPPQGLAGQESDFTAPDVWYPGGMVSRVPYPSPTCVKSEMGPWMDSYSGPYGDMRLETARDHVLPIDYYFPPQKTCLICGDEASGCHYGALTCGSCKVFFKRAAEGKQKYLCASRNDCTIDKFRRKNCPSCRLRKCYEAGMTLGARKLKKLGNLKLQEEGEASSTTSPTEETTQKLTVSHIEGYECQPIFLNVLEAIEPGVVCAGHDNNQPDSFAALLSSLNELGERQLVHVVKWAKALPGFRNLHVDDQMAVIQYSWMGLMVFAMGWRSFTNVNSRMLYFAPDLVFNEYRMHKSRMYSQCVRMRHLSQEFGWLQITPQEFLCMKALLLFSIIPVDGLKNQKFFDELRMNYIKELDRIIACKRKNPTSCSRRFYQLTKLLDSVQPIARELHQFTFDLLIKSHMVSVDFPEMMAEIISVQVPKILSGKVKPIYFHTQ

Experiment [18] has the same target. The experiment in a line: qHTS assay to identify small molecule agonists of the androgen receptor (AR) signaling pathway (AID 743036; active = well fitted activation curve with a large enough effect in the signal ratio in the repeat runs, with a control signal flat, not every such curve was filed as active; inconclusive = weak or mixed curves, or effect the other way; inactive = no such curve, though single readings can be large or run the other way; the % refers to the signal ratio; also: potency is read from the fitted curve at half-maximal effect). The essentials: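 AR-bla HEK293 cells, 2,000/well; 4 h preincubation 37C/5% CO2; compound (DMSO) 16 h at 37C; LiveBLAzer B/G FRET substrate 2 h RT; fluorescence intensity read-out.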
The target is the same in experiment [19]. The experiment in a line: qHTS assay to identify small molecule antagonists of the androgen receptor (AR) signaling pathway using the MDA cell line (AID 743042). The essentials: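 Antagonist mode: compounds plus R1881 agonist added to MDA-kb2 AR-luc cells, incubated 16 h at 37C. Luciferase reporter luminescence quantified, with multiplexed CellTiter-Fluor readout for cell viability.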

Results on 11 compounds are retold here after PubChem BioAssay (Tox21).

Calls of active or inactive are those of the source. Unless noted, calls follow the shape of the dose curve; as a rule, active = well fitted curve in the direction sought with a large enough effect in the repeat runs; inconclusive = weak or mixed curves; inactive = no such curve, though single readings can be large; an effect the other way counts as inactive or inconclusive.

Regarding `C[C@]12CCC(=O)C=C1C=C[C@@H]1[C@@H]2CC[C@@]2(C)[C@H]1CC[C@@]21CCC(=O)O1`, the Potency was 16.8 µM (active) in [1], 23.7 µM (active) in experiment [2] and 26.6 µM (active) in [3]. Further, the Potency result in experiment [4], in experiment [5], in [6], in experiment [8], in [9] and in experiment [10] was “inactive” in each case. In addition, the Potency entry in [11] is “inactive”. In [7], the compound was called inactive.
As to `Nc1ccc(C(=O)OCCCOC(=O)c2ccc(N)cc2)cc1`, the Potency entry in [12], in experiment [4], in experiment [5], in [9], in experiment [10] and in experiment [11] was “inactive” throughout. In addition, the result in experiment [7] was inactive. Besides, the Potency in experiment [13] is 30.6 µM (active).
On to `CC(=N\O)/C(C)=N/O`, for which the Potency result in experiment [12], in experiment [4], in experiment [5], in experiment [6], in experiment [14] and in experiment [9] was “inactive” in each case. In addition, the Potency result in experiment [11] and in [13] was “inactive” throughout. In experiment [7], the compound was called inactive.
On to `Cc1ccc(S(=O)(=O)NC2CCCCC2)cc1`, for which the Potency entry in [12], in experiment [4], in experiment [5], in [6], in experiment [9] and in experiment [10] was “inactive” throughout. Besides, the Potency entry in experiment [11] and in experiment [13] was “inactive” in each case. The call in [7] was inactive. Besides, the Potency in [15] is 68.1 µM (active).
Regarding `Nc1nc(Cl)nc2c1ncn2[C@@H]1O[C@H](CO)[C@@H](O)[C@@H]1F`, the Potency is 0.0019 µM (active) in [1], 0.0019 µM (active) in experiment [2], 0.0024 µM (active) in experiment [3] and 0.133 µM (active) in experiment [14]. The Potency entry in experiment [4], in experiment [5], in [10], in experiment [16] and in experiment [11] was “inactive” throughout. In experiment [7], the compound was classed as inactive.
Take `CC(=O)[C@H]1CC[C@H]2[C@@H]3C[C@H](C)C4=CC(=O)CC[C@]4(C)[C@H]3[C@@H](O)C[C@]12C`: the Potency entry in experiment [12], in experiment [4], in [17], in [5], in experiment [19] and in experiment [6] was “inactive” throughout. Further, the Potency entry in experiment [14], in experiment [9], in [11] and in [13] was “inactive” each time. Also, the Potency in experiment [18] is 0.0129 µM (active). In addition, the outcome in experiment [7] was inactive.
As for `CCCOc1ccc(S(=O)(=O)N2CCN(CC)CC2)cc1-c1nc2c(CC)n(Cc3ccccn3)nc2c(=O)[nH]1`, the Potency result in experiment [12], in experiment [4], in experiment [5], in experiment [8], in [9] and in experiment [10] was “inactive” throughout. Also, the Potency result in [16], in experiment [11] and in experiment [13] was “inactive” each time. Besides, the compound was called inactive in experiment [7].
With `CCC(=O)Oc1ccc(/C(CC)=C(\CC)c2ccc(OC(=O)CC)cc2)cc1`, the Potency was 48.6 µM (active) in experiment [1]; 54.5 µM (active) in experiment [2]; 48.6 µM (active) in experiment [3]; 54.5 µM (active) in experiment [6]; 30.6 µM (active) in experiment [14]; 54.9 µM [inconclusive] (active) in [8]. In addition, the Potency in experiment [10] is 0.0014 µM [inconclusive] (active); in [15] it was 61.1 µM (active). The Potency entry in experiment [4], in experiment [5], in [9], in [11] and in experiment [13] was “inactive” throughout. Also, in experiment [7], the call was inactive. Further, in experiment [16], the activation is 77.1% (active).
As for `CCCCC(CC)CNCC(CC)CCCC` (stereo not drawn), the Potency entry in experiment [1], in experiment [2], in experiment [3], in experiment [4], in [5] and in experiment [14] was “inactive” in each case. Moreover, the Potency entry in experiment [9] and in [11] was “inactive” in each case. In addition, the call in experiment [7] was inactive.
For the compound `C=CC(C)(C)CC(=O)OC`, the Potency result in experiment [1], in experiment [2], in [3], in experiment [4], in experiment [5] and in [6] was “inactive” each time. Also, the Potency entry in experiment [14], in [9] and in experiment [11] was “inactive” in each case.
Consider `Cc1ccccc1N1C(=O)c2cc(S(N)(=O)=O)c(Cl)cc2NC1C` (stereo not drawn), for which the Potency entry in [1], in experiment [2], in experiment [3], in experiment [4], in experiment [6] and in experiment [14] was “inactive” throughout. The Potency result in experiment [9], in [11] and in experiment [13] was “inactive” each time. The compound was called inactive in experiment [7].
